Only a part of the results of these assays is listed, not drawn at random.
Molecular target: T1, Protein RecA (Mycobacterium tuberculosis) (UniProt P9WHJ3)
T1 sequence (whole entry): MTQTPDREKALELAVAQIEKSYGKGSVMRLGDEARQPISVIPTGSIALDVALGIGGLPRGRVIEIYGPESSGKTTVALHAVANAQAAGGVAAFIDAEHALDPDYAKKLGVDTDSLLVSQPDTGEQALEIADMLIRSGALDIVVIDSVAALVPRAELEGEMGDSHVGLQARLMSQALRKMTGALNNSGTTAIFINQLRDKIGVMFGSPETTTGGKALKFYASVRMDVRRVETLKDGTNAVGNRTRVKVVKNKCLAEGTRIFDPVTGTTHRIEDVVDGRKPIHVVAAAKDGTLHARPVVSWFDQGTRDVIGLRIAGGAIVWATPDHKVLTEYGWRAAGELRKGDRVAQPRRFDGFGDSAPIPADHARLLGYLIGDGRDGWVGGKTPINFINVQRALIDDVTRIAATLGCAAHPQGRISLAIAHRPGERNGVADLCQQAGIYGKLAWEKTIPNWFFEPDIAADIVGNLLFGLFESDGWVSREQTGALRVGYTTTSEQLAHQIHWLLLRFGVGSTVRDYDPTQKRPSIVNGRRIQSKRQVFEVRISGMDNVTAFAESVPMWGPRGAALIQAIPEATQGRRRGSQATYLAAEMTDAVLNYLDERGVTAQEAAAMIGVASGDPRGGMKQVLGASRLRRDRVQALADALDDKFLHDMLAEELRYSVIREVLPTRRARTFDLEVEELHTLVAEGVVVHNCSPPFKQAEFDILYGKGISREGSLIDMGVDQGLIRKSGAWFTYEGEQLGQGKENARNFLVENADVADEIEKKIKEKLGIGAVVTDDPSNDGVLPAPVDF
Test: M. tuberculosis H37Rv growth inhibition, dose response, strain H37Rv (AID 489010); call rule not given here;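 note: whole Mycobacterium tuberculosis cells grown in culture and not purified RecA protein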
Format: functional

| SMILES | IC90 |
| --- | --- |
| Cc1nc2c(=O)n(C)c(=O)nc-2n(C)n1 | 4.19 µM (active) |
| Cc1cc(C)c(S(=O)(=O)/N=C2\C=C(Nc3ccc(C(=O)O)cc3)C(=O)c3ccccc32)c(C)c1 | > 100 µM (active) |
| CC(NC(=O)COC(=O)c1cc(NS(=O)(=O)c2ccc(Cl)c([N+](=O)[O-])c2)ccc1O)C1CC2CCC1C2 (centres undefined) | > 100 µM (active) |
| Cc1[nH]n(-c2ccccc2)c(=O)c1C(c1cccc([N+](=O)[O-])c1)c1c(C)[nH]n(-c2ccccc2)c1=O | > 100 µM (active) |
| CC(CCc1ccccc1)NC(=O)COC(=O)c1cc(NS(=O)(=O)c2ccc(Cl)c([N+](=O)[O-])c2)ccc1O (centres undefined) | > 100 µM (active) |
| Cn1nc(-c2ccccn2)nc2c(=O)n(C)c(=O)nc1-2 | 22.3 µM (active) |
| CC(C)c1nnc(NC(=O)c2nc(S(=O)(=O)Cc3ccc(F)cc3)ncc2Cl)s1 | > 100 µM (active) |
| O=C(OCn1ncc(Cl)c(Cl)c1=O)c1cccc(C(F)(F)F)c1 | > 100 µM (active) |
| Cc1ccc(-n2nnc3c(SCC(=O)NCC4CCCO4)ncnc32)cc1 (centres undefined) | > 100 µM (active) |
| Cc1ccc(C)c(Sc2ccc(NC(=O)CCl)cc2)c1 | > 100 µM (active) |
| Cc1ccccc1-n1ncc2c([N+](=O)[O-])cc([N+](=O)[O-])cc21 | 2.16 µM (active) |
| Cn1nc(-c2ccc(Cl)cc2)nc2c(=O)n(C)c(=O)nc1-2 | 20 µM (active) |
| Cc1cccc(Cn2nnc3c2C(=O)c2ccccc2C3=O)c1 | 52.6 µM (active) |
| COc1ccc2nc(C)cc(Sc3nc4ccccc4s3)c2c1 | > 100 µM (active) |

Source: ChEMBL document CHEMBL1201862, “PubChem BioAssay data set” (2004)
